Only some compounds are listed: those with a hit (about 2.8% of all), similar ones and a draw of the others.
TROY NFkB inh: inhibitors of TROY-driven NF-kB signaling, primary screen, Q293 LMP1-TROYcd cells, NF-kB luciferase, uHTS; Q293 LMP1-TROYcd NF-kB luciferase reporter, 4 h; AID 1347056, 2019; inhibition, % at 10 µM; 0.98% of 360,000 active;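 active = compounds whose plate-normalised and pattern-corrected inhibition of the luciferase reporter signal at the single screening dose is 50% or more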
EWS-Fli inh: EWS/Fli-driven NR0B1 reporter inhibitors, primary screen, A673 cells, NR0B1 luciferase, luminescence, MLPCN library; viability-normalised; inhibition, % at 12.6 µM; 0.67% of 350,000 active;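 active = mean inhibition of at least 50% after viability correction, with every replicate also passing that limit; inconclusive = mean reaches 50% but only one of two replicates passes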;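 note: firefly luciferase signal divided by Alamar Blue viability fluorescence both relative to DMSO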
PAX8 inh HTS: inhibitors of PAX8-driven TPO luciferase reporter, primary screen, RMG-I cells, single concentration; inhibition, % at 12.6 µM; 1.2% of 360,000 active; SteadyGlo, 24 h;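 active = mean replicate inhibition at least 60% with every replicate also reaching 60%; inconclusive = only one of the two criteria is met; inactive = mean below 60% and not all replicates reaching 60%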;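 note: luciferase light reporting Pax8 driven TPO promoter activity; plate controls were median of neutral control wells for no effect and mitoxantrone controls for full effect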
TWEAK-Fn14 inh: inhibitors of TWEAK-Fn14 signaling, primary screen, luciferase reporter cells, uHTS; TWEAK-stimulated Fn14 reporter cells, luciferase luminescence, 8 h; inhibition, % at 10 µM; 2% of 360,000 active; AID 1159606, 2016; in the data active = inhibition above about 50%
LGR2 inh: inhibitors of bursicon-induced LGR2 CRE-luciferase signal, primary screen, cell-based, HEK293, CRE-luciferase reporter, bursicon stimulation. Drosophila bursicon receptor LGR2 (rickets). bursicon-stimulated, 4 h. inhibition, % at 9.99 µM. 0.35% of 380,000 active. AID 720647, 2013;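 active = drop in luminescence signal, shown as inhibition above about 50% in the replicate tests, limit read from the data, passing the limit was not always enough; inconclusive = probably only some replicates passing the limit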;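 note: agonist challenge used bursicon conditioned medium at about half maximal strength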
* hit, by the source's call; u = inconclusive; x = no result given.

SMILES	TROY NFkB inh	EWS-Fli inh	PAX8 inh HTS	TWEAK-Fn14 inh	LGR2 inh
CC(=O)CSc1ccc(-c2nc3ccccc3[nH]2)cn1	15	29	-9	69*	7
CCOC(=O)c1sc(NC(=O)Nc2ccccc2Cl)cc1C	69*	x	-130	70*	15
CC(=O)c1cccc(Nc2c3c(nc4ccccc24)CCC3)c1	-7	56*	21	3	-6
CCc1nc(N2CCN(C(=O)c3ccccc3)CC2)c2c3c(sc2n1)CCCC3	32	8	11	28	29
CCOc1cc(/C=N/Nc2nc3ccccc3[nH]2)cc(Br)c1OCC(=O)N(C)C	21	16	25	10	u
CC1=C(C(=O)OCc2ccc3c(c2)OCO3)C(c2ccccc2OCc2ccccc2)NC(=O)N1 (stereo unspecified)	33	x	x	41	10
O=C(CSc1ccc(-c2nc3ccccc3[nH]2)cn1)Nc1ccc(S(=O)(=O)N2CCCC2)cc1	18	x	-6	52*	-29
COCC(=O)N1C[C@@H](C)[C@@H](OC)CN(C)C(=O)c2cc(NC(=O)NC(C)C)ccc2OC[C@H]1C	x	7	1	x	-2
COC(=O)c1ccccc1NC(=O)c1ccc(-c2ccc(Br)cc2)o1	81*	x	x	77*	-19
COc1ccccc1-c1cnc2c(c1)C(=O)N([C@H](C)CO)C[C@@H](C)[C@H](CN(C)C)O2	x	-7	x	x	12
COc1ccc(N2CCN(C(=O)COC(=O)CCOc3ccc(C)cc3)CC2)cc1	-4	-1	-6	-2	-5
COc1ccccc1OCC(=O)NNC(=O)c1ccoc1C	-8	-1	-17	-15	6
CC1C/C(=C\c2cccnc2)C(=O)/C(=C/c2cccnc2)C1 (stereo unspecified)	52*	x	x	103*	85*
CC(=O)N1[C@H](CO)[C@H](c2ccc(-c3cccnc3)cc2)[C@H]1CNC(=O)C1CCC1	x	x	x	x	-9
Cc1ccc(S(=O)(=O)Nc2ccc3c(c2)CC(=O)N([C@@H](C)CO)C[C@@H](C)[C@H](CN(C)Cc2ccc(C(F)(F)F)cc2)O3)cc1	x	33	63*	x	14
Nc1c(S(=O)(=O)c2ccccc2)c2nc3ccccc3nc2n1/N=C/c1cccc(O)c1	16	x	x	73*	x
O=[N+]([O-])c1ccc(-n2nnnc2-c2ccccc2)c([N+](=O)[O-])c1	17	8	35	87*	40
O=C(CCCN1C(=O)/C(=C/c2ccccc2Cl)SC1=S)NNC(=O)c1ccccc1Cl	34	66*	12	78*	-2
C[C@@H]1CCCCO[C@H](CN(C)C(=O)Nc2cccc3ccccc23)[C@H](C)CN([C@@H](C)CO)C(=O)c2cc(N(C)C)ccc2O1	x	13	71*	x	35
O=c1cc(-c2ccccc2Cl)oc2ccc([N+](=O)[O-])c(O)c12	-14	-1	11	-26	-21
CO[C@H](CN(C)S(=O)(=O)c1cccc(Cl)c1)[C@@H](C)CN(C(=O)Nc1ccccc1F)[C@@H](C)CO	x	-9	x	x	-19
O=C(NCC[C@@H]1CC[C@@H](NS(=O)(=O)c2cccc(F)c2)[C@@H](CO)O1)C1CCCCC1	x	7	10	x	7
COc1ccc(S(=O)(=O)N(C)C[C@H]2OCCCC[C@H](C)Oc3ccc(NC(=O)NC(C)C)cc3C(=O)N([C@@H](C)CO)C[C@H]2C)cc1	x	-5	15	x	3
C[C@@H]1C[C@@H]2OC(=O)[C@]3(C)[C@H]2[C@@H](OC3(C)O)[C@]2(C)C(=O)C=C[C@H]12 (stereo partly specified)	10	-20	-4	2	19
COc1ccccc1N1CCN(c2ccnc3cc(Cl)ccc23)CC1	45	54*	19	20	10
SMILES	TROY NFkB inh	EWS-Fli inh	PAX8 inh HTS	TWEAK-Fn14 inh	LGR2 inh
CCOC(=O)N1CCC(NC(=O)c2ccc3c(c2)N(C)C(=O)/C(=C/c2cccc(OC)c2)S3)CC1	61*	9	-5	75*	4
CNC[C@@H]1OCCCC[C@H](C)Oc2ccc(NS(=O)(=O)c3ccc(Cl)cc3)cc2C(=O)N([C@H](C)CO)C[C@@H]1C	x	9	-8	x	7
CC(=O)c1cnn(-c2ccccc2)c1C	-6	-20	10	-13	0
Cc1noc(C)c1S(=O)(=O)N(C)C[C@@H]1Oc2c(cccc2N(C)C)C(=O)N([C@H](C)CO)C[C@H]1C	x	10	-23	x	-8
CNC[C@@H]1Oc2cc(-c3cccc(C(=O)N(C)C)c3)ccc2S(=O)(=O)N([C@@H](C)CO)C[C@H]1C	x	7	0	x	9
COC(=O)COc1ccc(/C=N/NC(=O)CN(c2ccccc2OC)S(=O)(=O)c2ccccc2)cc1	-12	34	69*	0	8
Cc1ccc(S(=O)(=O)N[C@H]2C=C[C@@H](CC(=O)NCCN3CCCCC3)O[C@H]2CO)cc1	x	-7	5	x	5
O=C(C[C@@H]1C[C@@H]2c3cc(NC(=O)C4CCC4)ccc3O[C@@H]2[C@@H](CO)O1)NCC1CC1	x	4	16	x	-6
Cc1ccc([N+](=O)[O-])cc1N(CC(=O)Nc1ccc(S(=O)(=O)Nc2cccc(C(F)(F)F)c2)cc1)S(C)(=O)=O	70*	x	x	85*	11
Cc1c(/C(O)=C2/C(=O)C(=O)N(CCN3CCOCC3)C2c2cccs2)cnn1-c1ccccc1 (stereo unspecified)	60*	x	x	53*	x
C[C@H]1CN([C@@H](C)CO)C(=O)Cc2cc(NC(=O)Nc3ccc(C(F)(F)F)cc3)ccc2O[C@H]1CN(C)S(=O)(=O)c1cn(C)cn1	x	54*	38	x	1
CC(C)(C)c1cc[n+](C2=C([O-])c3ccccc3C(=O)/C2=N\S(=O)(=O)c2cccs2)cc1	70*	18	51	84*	26
COc1ccc(C#Cc2cnc3c(c2)C(=O)N([C@@H](C)CO)C[C@H](C)[C@H](CN(C)C)O3)cc1	x	-5	x	x	-14
C[C@@H]1CN([C@@H](C)CO)C(=O)c2cc(NC(=O)Nc3ccc(C(F)(F)F)cc3)ccc2O[C@@H]1CN(C)S(=O)(=O)c1ccc(F)cc1	x	1	29	x	3
COC(=O)c1cccc2c1-c1ccccc1/C2=N/O	56*	x	x	83*	x
O=C(COc1ccccc1)Nc1cccc(-c2nnc(-c3ccccc3)o2)c1	-1	x	x	37	x
Nc1c(C(=O)O)cnc2c(-c3ccc(Cl)cc3)cnn12	15	-85	-95	67*	3
CCOC(=O)c1sc(NC(=O)c2ccc(S(=O)(=O)N3CCCCC3)cc2)nc1-c1ccccc1	17	x	-9	71*	14
O=C(Nc1ccccc1)N1CCCCN2[C@H](C1)[C@@H](c1ccc(C3=CCCCC3)cc1)[C@@H]2CO	x	-11	18	x	9
O=C(CCCC(=O)OCC(Cl)=C(Cl)Cl)Nc1ccc(F)cc1	16	4	103*	10	-16
CO[C@H]1CN(C)C(=O)c2cc(NC(=O)c3ccccc3)ccc2OC[C@@H](C)NC[C@H]1C	x	7	-4	x	-7
CC(C)NC(=O)N(C)C[C@H]1Oc2ccc(NC(=O)Cc3ccccc3)cc2CC(=O)N([C@H](C)CO)C[C@@H]1C	x	-1	-3	x	-4
Cc1ccc(C(=O)C2C(=O)C3CCC2C3)cc1 (stereo unspecified)	-19	19	26	63*	63*
CNC[C@H]1Oc2ccc(NS(=O)(=O)c3ccc(Cl)cc3)cc2C(=O)N([C@H](C)CO)C[C@H]1C	x	-3	-26	x	14
O=C(NCC1CCCO1)c1cc2ccccc2[nH]1 (stereo unspecified)	-20	x	x	11	8
COc1ccc(S(=O)(=O)N(C)C[C@@H]2Oc3c(NS(=O)(=O)c4ccc(F)cc4)cccc3C(=O)N([C@@H](C)CO)C[C@@H]2C)cc1	x	-2	11	x	-3
CCOc1ccc(NS(=O)(=O)c2ccc(SC)cc2)cc1	x	x	x	81*	x
CCCC(=O)Nc1ccc2c(c1)OC[C@H](C)N(C(=O)c1cnccn1)C[C@H](C)[C@H](OC)CN(C)C2=O	x	2	-13	x	-5
COC1=C(OC)C(=O)C(Sc2ccc3ccccc3c2)=CC1=O	8	30	52	58*	-17

Assay outcomes deposited in PubChem BioAssay by several laboratories.
